# Reference: PubChem BioAssay AID2685 (National Center for Advancing Translational Sciences (NCATS), 2010)
# Out of some 320,000 compounds screened, about 2,100 (0.66%) were called active. Roughly 53% stayed inconclusive and do not appear here. The call rests on the fitted dose curve; in most records, active means well fitted inhibition curve with a large enough effect in the signal ratio, with a control signal flat (not every such curve was filed as active); inconclusive means small, poorly fitted or top-dose-only effect, or effect the other way, or a change in a side signal; inactive means flat fitted curve, though single readings scatter; the % refers to the signal ratio. This excerpt belongs to a sample that is enriched for actives.
# Experiment: qHTS Assay for Lipid Storage Modulators in Drosophila S3 Cells;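 on cell number change: cells counted by Cell Tracker Red CMTPX staining in the red channel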; on lipid storage change, negative = inhibition: on the % scale 0 is the no-effect control and ±100 the full control effect
# Conditions: BODIPY lipid droplet fluorescence, 18-24 h, cells fed with added oleic acid; cell number change: measured here: cell count max response; series mostly up to 46.1 µM
# Method in brief: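 Drosophila S3 cells got compounds at several concentrations plus oleic acid (400 uM solution). Laser-scanning cytometry with 488 nm excitation read lipid droplets at 500-530 nm and cells at 575-640 nm. Percent activity was relative to 20 uM Triacsin C.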
# Potency means the concentration at half of the fitted maximal effect.
SMILES,Potency,cell number change,"lipid storage change, negative = inhibition"
O=C(CN1C(=O)/C(=C\c2cccc(Cl)c2)Oc2ccccc21)N1CCN(c2ccccn2)CC1,inactive,,
O=C1/C(=C/c2ccccc2)SC(=S)N1CC(=O)N1CCCCC1c1cccnc1 (stereo unspecified),inactive,6.85%,
O=C(NCCCN1CCOCC1)c1ccc2c(c1)N(Cc1ccccc1)C(=O)c1ccccc1S2=O (stereo unspecified),inactive,-4.72%,
CCC(C)NC(=O)CSc1c2c(nc3ccccc13)CCCC2 (stereo unspecified),inactive,-7.84%,
Cc1ccc(S(=O)(=O)N2CCN(C(=O)CSc3ccc(Cl)cc3)CC2)cc1,inactive,-6.45%,
Cc1cc(NC(=O)Cn2nc3c(cc2=O)CCCC3)ccc1Br,inactive,19.1%,
Cc1cc(-c2nnc(CCC(=O)N(C)CCc3ccccc3)o2)no1,inactive,4.46%,
CCCCCCCCCCOC(=O)c1csc2nnsc12,inactive,6.22%,
O=C(Cc1cccc(C(F)(F)F)c1)NCc1cccnc1,inactive,16.2%,
Cc1cc2c(NCc3ccccc3)ncnc2s1,inactive,-12.9%,
O=C(Oc1ccccc1)c1c(Cl)cccc1P(=O)(O)O,3.66 µM (active),3.12%,
CC(C)NC(=O)CN(Cc1ccccc1)S(=O)(=O)c1ccccc1,inactive,1.76%,
CCn1c(CSc2nc3ccccc3s2)nnc1SCC(=O)c1ccc(O)cc1O,inactive,-7.44%,
CCOc1ccccc1NCc1cc(=O)oc2cc(C)c(O)cc12,3.66 µM (active),-1.8%,
Cc1ccc(S(=O)(=O)N(C)c2ccc(C(=O)N3CCC(C(N)=O)CC3)cc2)cc1,23.1 µM (active),-5.24%,
O=C(N/N=C/c1ccco1)c1cc(C2CC2)nc2ccccc12,inactive,-1.9%,
Cc1cc(C(F)(F)F)c2c(N)c(C(=O)NC3CC3)sc2n1,17.8 µM (active),-6.29%,
O=C(Nc1ccc(S(=O)(=O)N2CCCCC2)cc1)c1ccc(CN2CCc3ccccc3C2)cc1,18.4 µM (active),-10.9%,
Cc1ccc(OCCOCCn2ccnc2)c(Br)c1,inactive,-17%,
CCC(C(=O)OCC(=O)N1C(C)CCCC1C)c1ccccc1 (stereo unspecified),inactive,-35.7%,
O=C(Nc1nc2c(F)cc(F)cc2s1)c1ccc2c(c1)OCCO2,inactive,6.09%,
O=C(Nc1ccc(N2CCCC2)c(Cl)c1)c1ccco1,inactive,-15.9%,
COc1ccc2c(C)cc(N3CCOCC3)nc2c1,4.61 µM (active),-8.65%,
O=C(O)CCn1c(=S)oc2ccccc21,inactive,2.74%,

SMILES,Potency,cell number change,"lipid storage change, negative = inhibition"
Cc1cc2occ(CC(=O)NCc3cccs3)c2cc1C(C)C,1.46 µM (active),-2.8%,
O=C(O)CSc1ncnc2nc[nH]c12,20.6 µM (active),2.03%,
CCOC(=O)C(NC(C)=O)(Nc1cccc(F)c1)C(F)(F)F (stereo unspecified),4.11 µM (active),-1.43%,
COc1ccc(CNC(=O)c2cc(C3CC3)nc3c2cnn3C(C)C)cc1OC,11.6 µM (active),1.25%,
Cc1ccc(-c2nnnn2C2C/C(=N\NC(N)=S)C3OCC2O3)cc1 (stereo unspecified),inactive,-15.7%,
O=C(Nc1ccccc1[N+](=O)[O-])C1(c2ccccc2)CCOCC1,inactive,-9.86%,
COc1ccc(S(=O)(=O)N2CCN(C(c3ccccc3)c3ccccc3)CC2)cc1NC(C)=O,inactive,5.87%,
O=C(c1cccs1)N1CCC(c2nc3c(nnn3Cc3cccc(Cl)c3)c(=O)[nH]2)CC1,inactive,-4.62%,
CS(=O)(=O)N(CC(=O)Nc1cccc([N+](=O)[O-])c1)c1cccc(F)c1,inactive,-2.63%,
CCOc1ccc(NC(=O)CSc2nc(N3CCOCC3)nc(N3CCOCC3)n2)cc1,inactive,4.32%,
CC(C)c1ccc(OCCCN2CCCC2)cc1,inactive,0.741%,
COc1ccc(NC(=O)CN(C)C(=O)/C=C/c2ccc(OCc3ccccc3)cc2)cc1,0.731 µM (active),-11.8%,
Cc1cc(O)ccc1NS(=O)(=O)c1ccc2c3c(cccc13)C(=O)N2,0.366 µM (active),-0.855%,
O=C(CCNS(=O)(=O)c1ccc(Cl)cc1)N1CCN(Cc2ccccc2)CC1,inactive,-14.8%,
O=C(CCCOc1ccc(Cl)cc1Cl)NCCc1nnc2ccccn12,inactive,33.2%,
COc1ccccc1C1(CC(=O)Nc2nccs2)CCOC(C(C)C)C1 (stereo unspecified),inactive,,
O=C(Nc1ccc(NC(=O)c2cccc([N+](=O)[O-])c2)cc1)c1cccc([N+](=O)[O-])c1,inactive,-4.74%,
COc1ccc(OC)c(NC(=O)c2cc(-c3ccc(C)cc3O)n[nH]2)c1,inactive,2.51%,
COc1ccc(NC(=O)C2CCCN2S(=O)(=O)c2ccc(F)cc2)cc1 (stereo unspecified),,-1.12%,-17.7% [at 9.22 µM] (inactive)
Nc1ccc(C(=O)OCCCc2nc3ccccc3[nH]2)cc1,inactive,0.404%,
O=C1/C(=C\c2ccccc2)CCc2c1[nH]c1ccccc21,inactive,,
COc1ccc(CN2CCN(Cc3cccc(OC)c3)C(CCO)C2)cc1 (stereo unspecified),inactive,0.486%,
CN1C(=O)/C(=C/c2cc(C(C)(C)C)c(O)c(C(C)(C)C)c2)NC1=S,inactive,,
COc1cc2c(cc1OC)C(c1ccc(O)cc1)NCC2 (stereo unspecified),inactive,-6.35%,

SMILES,Potency,cell number change,"lipid storage change, negative = inhibition"
CCOC(=O)c1c(NC(=O)c2ccc(C)cc2)sc2c1CC(C)(C)NC2(C)C,inactive,-1.96%,
CCCOc1cccc(C2/C(=C(/O)c3ccncc3)C(=O)C(=O)N2CCCN(C)C)c1 (stereo unspecified),inactive,-3.79%,
CN(CC(=O)OCC(=O)c1c(N)n(C)c(=O)n(C)c1=O)S(=O)(=O)c1ccc(Cl)cc1,inactive,-11.5%,
CC(C)(CNC(=O)c1cc([N+](=O)[O-])ccc1N1CCC(Cc2ccccc2)CC1)N1CCOCC1,20.6 µM (active),7.52%,
O=c1ccc(-c2ccc(S(=O)(=O)N3CCN(c4cccc(Cl)c4)CC3)o2)n[nH]1,inactive,7.08%,
O=C(NCc1cccnc1)c1ccc(Cl)c(S(=O)(=O)N2CCOCC2)c1,inactive,-4.25%,
CCOCCCNC(=O)C1CCCN(S(=O)(=O)c2cccc3nsnc23)C1 (stereo unspecified),inactive,-2.02%,
O=C(O)c1ccc(N2N=C(c3ccccc3)CC2c2ccccc2)cc1 (stereo unspecified),inactive,-6.08%,
CC1(C)Cc2c(cnn2-c2cccc(F)c2)C(NC(=O)CN2CCCC2=O)C1 (stereo unspecified),inactive,-1.15%,
COC(=O)c1ccccc1N1CCS(=O)(=O)CC1,16.4 µM (active),-18.8%,
CC(C)CN(C(=O)CCC(=O)OCC(=O)N(C)c1ccccc1)c1c(N)n(CC(C)C)c(=O)[nH]c1=O,inactive,,
CN=C1S/C(=C\c2c(OC)cc(OC)cc2OC)C(=O)N1C,0.58 µM (active),-1.21%,
O=C1Nc2cc(C(=O)NCCCN3CCCC3)ccc2S/C1=C\c1ccccc1,inactive,-4.94%,
COc1ccc2[nH]c(=O)c(CNc3ccc(C)cc3C)cc2c1,inactive,-6.94%,
CCn1c(O)c(C(C#N)=C2N=c3ccccc3=N2)c2ccccc21,inactive,24.7%,
COCCCN1C(=O)C(O)=C(C(=O)c2ccco2)C1c1ccccc1 (stereo unspecified),3.66 µM (active),-2.26%,
Cc1ccc(NC(=O)CS(=O)CC(=O)Nc2ccccc2-c2ccc(C)o2)cc1 (stereo unspecified),inactive,17.8%,
COc1ccc(N=C2S/C(=C\c3cc(C)n(C)c3C)C(=O)N2C)cc1,inactive,20.4%,
COc1cc(OC)cc(-c2c(-c3cccs3)c3cc(-c4ccc(N(C)C)nc4)ccc3n2C)c1,inactive,14.6%,
CC1Cc2ccccc2N1C(=O)COC(=O)C1=COCCO1 (stereo unspecified),inactive,-1.1%,
COc1cc(-c2noc(CCC(=O)NC3CCCC3)n2)cc(OC)c1OC,inactive,-0.87%,
COc1cc(OC)cc(C(=O)NCC(=O)OCC(=O)NC(C)(C)C)c1,inactive,16.7%,
Cc1cc(C)c(O)c(NC(=S)NC(=O)Cc2ccccc2)c1,inactive,-14.2%,
O=C(CCN1C(=O)[C@@H]2Cc3ccccc3CN2C1=O)N[C@H](C(=O)O)c1ccccc1,inactive,8.94%,

SMILES,Potency,cell number change,"lipid storage change, negative = inhibition"
Cc1cccc(NC(=O)CSc2nc3[nH]ncc3c(=O)[nH]2)c1C,inactive,6.95%,
COc1ccccc1CNC(=O)c1oc2ccc(S(=O)(=O)N3CCOCC3)cc2c1C,29.1 µM (active),-8.7%,
COc1ccc(CNC(=O)COC(=O)c2cc3ccccc3o2)cc1,inactive,,
Cn1cc(/C=C/C(=O)N2CCCC(C(=O)c3cccc4ccccc34)C2)cn1 (stereo unspecified),inactive,8.66%,
CCn1nc(C)c(CN2CCCC(CO)(Cc3ccccc3)C2)c1C (stereo unspecified),inactive,6.82%,
COC(=O)NC1CCC(NC(=O)OC)CC1 (stereo unspecified),inactive,-8.14%,
CCC(C)c1ccccc1NC(=O)c1[nH]c(C)c(C(C)=O)c1C (stereo unspecified),inactive,-4.58%,
CCc1ccc(N2CC(C(=O)Nc3nc4ccc(S(C)(=O)=O)cc4s3)CC2=O)cc1 (stereo unspecified),2.31 µM (active),-21.1%,
Cc1ccc(S(=O)(=O)N/N=C\C=C\c2ccccc2)cc1,inactive,,
CN1CCN(S(=O)(=O)c2csc(C(N)=O)c2)CC1,inactive,,
COc1ccc(COC(=O)c2sc3nc4n(c(=O)c3c2C)CCC4)cc1,inactive,,
CCCCN1C(=S)NC[C@@H]1Cc1cccc2ccccc12,inactive,2.45%,
Cc1ccc(NC(=O)C(C)SCC(=O)Nc2ccc(F)cc2)cc1S(=O)(=O)N1CCOCC1 (stereo unspecified),inactive,,
COc1ccc(/C=C(\C#N)C(=O)c2c(C)[nH]c3ccccc23)cc1OC,inactive,,
CCCOc1ccccc1/C=C1\SC(N)=NC1=O,inactive,13.8%,
COc1cccc(N2CCN(C(=O)CN3C(=O)NC4(CCCC4)C3=O)CC2)c1,inactive,,
CC(=O)Nc1ccc(SCC(=O)c2ccc(Br)s2)cc1,inactive,5.88%,
Cc1ccc(NC(=O)CCc2c(C)[nH]c(=O)c(C#N)c2C)cc1,inactive,16.2%,
CCOC(=O)Cn1c(=N)n(CCOc2ccc(Br)cc2)c2ccccc21,inactive,-7.97%,
Cc1ccccc1NS(=O)(=O)c1ccc(NS(=O)(=O)c2cccs2)cc1,inactive,22.7%,
O=C(O)c1ccc(Sc2nnc(-c3cccc(Br)c3)o2)c([N+](=O)[O-])c1,25.9 µM (active),-23.6%,
Cc1c(NC(=O)C(C)N2CC(C)OC(C)C2)c(=O)n(-c2ccccc2)n1C (stereo unspecified),7.31 µM (active),11.9%,
